Screens as filed in PubChem.
Only some compounds are listed: those with a hit (about 2.6% of all), similar ones and a draw of the others.
Cruzain inh noDet: inhibitors of Trypanosoma cruzi cruzain without detergent; P25779; purified cruzain, Z-FR-AMC fluorescence, no detergent; Potency, µM, most hits filed as inhibitors; 200,000 tested, 2.3% active; AID 1476; also: nearly all actives have a fitted effect of over 40% in size
Target sequence (P25779 123-467 limits assumed): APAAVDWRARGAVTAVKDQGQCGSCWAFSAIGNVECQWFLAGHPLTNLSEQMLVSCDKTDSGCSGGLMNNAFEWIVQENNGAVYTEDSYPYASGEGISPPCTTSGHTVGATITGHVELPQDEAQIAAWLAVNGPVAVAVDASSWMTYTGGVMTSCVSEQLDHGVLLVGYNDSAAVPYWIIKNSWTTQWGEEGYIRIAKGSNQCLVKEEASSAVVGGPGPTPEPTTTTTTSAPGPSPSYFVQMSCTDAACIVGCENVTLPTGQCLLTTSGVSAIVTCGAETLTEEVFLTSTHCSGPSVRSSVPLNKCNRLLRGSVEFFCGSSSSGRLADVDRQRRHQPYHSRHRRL
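Detergent-free condition (0.00005% Triton X-100) in acetate buffer pH 5.5 with DTT. 1.5 nM enzyme and compound were pre-mixed 15 min, then 2 uM Z-FR-AMC substrate added; reaction progress from fluorescence change between first and third reads (60 s).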
Cruzain Triton: blocks cruzain activity in presence of Triton detergent. P25779. purified cruzain, Z-FR-AMC fluorescence, 0.01% Triton. Potency, µM, actives largely listed as inhibitors. 200,000 tested, 0.43% active. AID 1478; also: nearly all actives have a fitted effect of over 40% in size
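Detergent-containing arm of a paired screen for aggregation-based inhibition: 0.01% Triton X-100 present. Cruzain at 1.5 nM cleaved 2 uM Z-FR-AMC at pH 5.5 with 5 mM DTT; AMC fluorescence gain over 60 s measured activity.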
Each line names hits and unclear results; the compound was inactive in the other large screens. Calls follow the shape of the dose curve; as a rule, active = well fitted curve in the direction sought with a large enough effect; inconclusive = small, poorly fitted or top-dose-only effect, or another doubt; inactive = no such curve, though single readings can be large; an effect the other way counts as inactive or inconclusive.

Cc1cc(Nc2ccc(F)cc2)nc(-n2nc(C)cc2C)n1	none
C[C@@H](C(=O)Nc1ccc2ccccc2c1)[C@@H]1C[C@@]1(C)[C@@H](NS(=O)(=O)c1ccc(-c2ccccc2)cc1)c1ccccc1	Cruzain inh noDet 3.16µM
CCOC(=O)c1c(C)[nH]c(C(=O)CSc2ccccc2)c1C	Cruzain inh noDet inconclusive
O=C(/C=C/c1cccs1)Nc1ccc(N2CCOCC2)c(S(=O)(=O)Nc2ccccc2Cl)c1	Cruzain inh noDet 25.1µM
Cc1cccc(N=Nc2ccc(O)c3ncccc23)c1	Cruzain inh noDet 20µM
O=c1c(O)c(-c2cc(O)c(O)c(O)c2)oc2cc(O)cc(O)c12	Cruzain inh noDet 12.6µM, Cruzain Triton inconclusive
CC(C)c1ccc(NC(=O)c2cn(C3CCCCC3)c(=O)c3c2c2ccccc2n3C)cc1	Cruzain inh noDet inconclusive
COc1cccc(-n2c(SCC(=O)Nc3cccc(Cl)c3)nc3c(oc4ccccc43)c2=O)c1	Cruzain inh noDet 12.6µM
CNC(=O)[C@]1(C)C[C@H]1[C@H](NC(=O)[C@]1(C)C[C@H]1[C@H](NC(=O)OCc1ccccc1)c1ccccc1)c1ccccc1	none
O=c1/c(=C\c2cccn2-c2ccccc2)sc2nc3ccccc3n12	Cruzain inh noDet inconclusive
Cc1ccc(NS(=O)(=O)c2cccc(C(=O)N/N=C/c3c(C)nn(-c4ccccc4)c3N3CCCC3)c2)c(C)c1	Cruzain inh noDet 32µM
CCCCCn1c(=O)[nH]c2cc(C(=O)N3CCN(c4cccc(Cl)c4)CC3)ccc2c1=O	none
CN(C)CCNc1oc(-c2ccc(COc3ccc(Cl)cc3)o2)nc1C#N	none
Cn1c(SCC(=O)Nc2sc3c(c2C#N)CCC3)nnc1C1COc2ccccc2O1 (configuration not stated)	none
O=c1[nH]c2cc3c(cc2cc1CN(Cc1ccccc1)Cc1nnnn1Cc1ccco1)OCCO3	none
COc1cc(OC)c(NC(=O)Cc2c(C(=O)O)c(C)cn2C)cc1Cl	none
O=C(Nc1ccc(CN2CCOCC2)cc1)c1ccc(-c2cc(Cl)ccc2Cl)o1	Cruzain inh noDet 25.1µM
O=C1OCCN1C(=O)[C@H]1[C@H](c2ccc(Cl)cc2)C(c2cccc(Cl)c2)=NN1c1ccccc1	Cruzain inh noDet 18µM
O=C(Nc1ccc(F)cc1)Nc1nnc(SCC(=O)N2CCCCC2)s1	none
Cc1cc(C)c(OCCOCCn2c(-c3ccc(Cl)cc3)nc3ccccc3c2=O)c(C)c1	none
O=C(Nc1nc(=O)c2ccccc2s1)c1ccc(F)cc1	Cruzain inh noDet inconclusive
CCN(C(=O)Cn1c(=O)n(Cc2ccc3c(c2)OCO3)c(=O)c2ccc(C(=O)NC3CCCCC3)cc21)c1cccc(C)c1	Cruzain inh noDet 31.6µM
Cc1cc(C)cc(N2C(=O)CS(=O)(=O)C23C(=O)N(C)c2ccccc23)c1 (configuration not stated)	none
CN1CCN(C(=O)c2cnn(-c3cccc(Cl)c3)c2C2CCN(C(=O)OC(C)(C)C)CC2)CC1	none
COc1ccc(-n2c(/C=C/c3cccc4ccccc34)nc3ccccc3c2=O)cc1OC	Cruzain inh noDet inconclusive
COc1cc2ccccc2cc1C(=O)Nc1cccc(-c2nc3cc(C)c(C)cc3o2)c1C	none
O=C(NCc1ccc(Cl)cc1)c1ccc2c(c1)NC(=O)C(CS(=O)(=O)Cc1ccccc1Cl)N2 (configuration not stated)	Cruzain inh noDet 25µM
O=C1C(Cl)=C(N2CCN(Cc3ccccc3)CC2)C(=O)N1c1ccccc1	none
CC(=O)Nc1cccc(-c2nnc(SCC(=O)c3cc([N+](=O)[O-])ccc3Cl)o2)c1	none
Cc1ccc(OCc2nnc(NC(=O)Cc3cccs3)s2)cc1	Cruzain inh noDet inconclusive
CN(C)c1ccc(C(=S)N2CCN(c3ccccc3)CC2)cc1	none
CCCc1cc(N2CCN(c3cc(Cl)ccc3C)CC2)n2cnnc2n1	none
COc1ccc(CCNC(=O)c2cnc3sc(N4CCOCC4)nn3c2=O)cc1OC	none
COc1ccc(N(Cc2ccccc2)S(=O)(=O)c2cccc(C(=O)NC3=NCCS3)c2)cc1	Cruzain inh noDet 25.1µM
O=C(Cc1cc(=O)oc2cc(O)ccc12)NCC1CCC(C(=O)O)CC1 (configuration not stated)	Cruzain Triton 25µM
COc1ccc(S(=O)(=O)N(CCc2ccccc2)CC(=O)Nc2cccc(OC)c2)cc1	none
Cc1cc2nc(-c3ccc(SCC(=O)Nc4ccc5c(c4)OCCO5)nc3)[nH]c2cc1C	Cruzain inh noDet 15.8µM
CCOC(=O)[C@H](CCc1ccccc1)N[C@@H](C)C(=O)N1[C@H](C(=O)O)C[C@H]2CCC[C@@H]21	none
Clc1ccc(-n2ncc3c(NCC4CCCO4)ncnc32)cc1 (configuration not stated)	none
COc1ccc(CNC(=O)Cn2c(=O)c3cccn3c3ccccc32)cc1	Cruzain inh noDet 31.6µM
O=C(Nc1nc2c(s1)CCCC2)c1ccc(S(=O)(=O)N2CCCc3ccccc32)cc1	Cruzain inh noDet inconclusive
CC(C)(C)c1ccc(C(=O)Nc2ccc(Cl)cc2C(=O)c2ccccc2)cc1	none
Cc1ccc(C2=Nc3ccccc3N(CC(=O)NCc3ccccc3Cl)C(=O)C2)cc1C	Cruzain inh noDet 25.1µM
CCn1c2ccccc2c2cc(/C=N/NC(=O)c3ccccc3)ccc21	Cruzain inh noDet 32µM, Cruzain Triton inconclusive
O=C(CSc1nc2c(oc3ccccc32)c(=O)[nH]1)Nc1cccc(Cl)c1	Cruzain inh noDet 7.94µM
CCc1ccc(CNC(=O)C2CCN(c3nnc(-n4c(C)ccc4C)s3)CC2)cc1	none
COc1ccc(Nc2oc(-c3ccc(COc4ccc(OC)cc4)o3)nc2C#N)cc1	none
CCOc1ccccc1NC(=O)CSc1nnc(N)s1	none
CCc1ccc(C2C(C#N)=C(N)SC(N)=C2C#N)cc1	none
COc1ccc(NC(=O)CSc2nc(-c3cccs3)cc(C(F)(F)F)n2)cc1OC	none
CCOc1cccc2sc(NC(=O)c3ccc(S(=O)(=O)N4CCCc5ccccc54)cc3)nc12	Cruzain inh noDet 2µM
COc1ccc2nc(-c3ccc(N)cc3)[nH]c2c1	Cruzain inh noDet 10µM, Cruzain Triton 28.2µM
O=C(NC(=S)NNS(=O)(=O)c1ccccc1)c1ccc([N+](=O)[O-])cc1	Cruzain inh noDet 10µM, Cruzain Triton inconclusive
CC1=C(C(=O)Nc2cccnc2)C(c2ccccc2)n2nc(SCc3ccccc3)nc2N1 (configuration not stated)	none
CCOC(=O)C1=C(c2ccccc2)N=c2s/c(=C\c3ccc(O)cc3)c(=O)n2C1c1cccs1 (configuration not stated)	Cruzain inh noDet 13µM
O=C(CN1C(=O)COc2ccc(S(=O)(=O)N3CCOCC3)cc21)N1CCN(c2ccc(Cl)cc2)CC1	Cruzain inh noDet inconclusive
Cc1cccc(C(=O)Nc2ccc(NC(=O)Cc3ccc(Cl)cc3)cc2)c1	Cruzain inh noDet inconclusive
COC(=O)CSc1nc2ccc(NC(=O)CSc3nnnn3Cc3ccccc3)cc2s1	none
CCOc1ccc(N=c2oc3cc(O)ccc3cc2C(=O)NCC2CCCO2)cc1 (configuration not stated)	Cruzain inh noDet 6.3µM
C=C1C(=O)[C@]23[C@H](O)[C@H]1CC[C@H]2[C@@]12COC3(O)[C@H](O)[C@@H]1C(C)(C)CC[C@@H]2O	none
COc1ccc(/C=C/C=C2\N=C(SC)SC2=O)cc1	none
CN(C)c1ncc2nc(-c3cccs3)c(=O)n(CCc3ccccc3)c2n1	none
CN1CCN(c2ccc3nc(-c4ccc5nc(-c6ccc(O)cc6)[nH]c5c4)[nH]c3c2)CC1	none
Cc1nn(C(=O)c2cccc(F)c2)c(C)c1S(=O)(=O)N1CCOCC1	none
CCOC(=O)c1sc(NC(=O)/C=C/c2ccccc2)nc1C	Cruzain inh noDet 25µM
COc1ccc(/C=N/NC(=O)c2ccc(Cn3cc([N+](=O)[O-])cn3)o2)cc1O	none
CC(C)(CO)Nc1nc(Nc2ccccc2)nc(Nc2ccccc2)n1	none
COc1c2c(cc3c1C(CC(=O)c1c(O)c(OC)c4occc4c1OC)[N+](C)(C)CC3)OCO2 (configuration not stated)	none
COc1ccc(/C=C2\CCCC3C2=NN(C(=O)COC(=O)CNC(=O)c2ccccc2)C3c2ccc(OC)cc2)cc1 (configuration not stated)	Cruzain inh noDet 15.8µM
O=C(Cn1c(=O)c(C(F)(F)F)nc2ccccc21)Nc1ccc(Br)cc1F	none
O=C(COc1ccc2c(c1)OCO2)Nc1ccc2c(c1)oc1ccccc12	Cruzain inh noDet 10µM
CCCCCc1c2c(cc(O)c1C(=O)O)OC(=O)c1cc(C(=O)CCCC)c(OC)cc1O2	Cruzain inh noDet inconclusive, Cruzain Triton 17.8µM
